# Reference: ChEMBL document CHEMBL3988442, “University of Dundee, Small-Polar-MMV Screening Library” (2021)
# For some assays here: Results with a measured potency or affinity are listed apart.
# What was measured:
# Parameters in all cases: scale not given: direction of the effect not stated beside the values
# [1] = target: Protein translocase subunit SecA (Escherichia coli (strain K12)) (UniProt P10408); assay: Assay to Identify E. coli SecA ATPase Inhibitors; format: functional; settings: 30 µM
# [2] = target: T1, Ubiquitin-activating enzyme e1, putative (Leishmania donovani (strain BPK282A1)) (UniProt E9BSI1); assay: Leishmania donovani Ubiquitin Activating Enzyme (LdE1); format: functional; settings: 30 µM
# T1 sequence (whole entry): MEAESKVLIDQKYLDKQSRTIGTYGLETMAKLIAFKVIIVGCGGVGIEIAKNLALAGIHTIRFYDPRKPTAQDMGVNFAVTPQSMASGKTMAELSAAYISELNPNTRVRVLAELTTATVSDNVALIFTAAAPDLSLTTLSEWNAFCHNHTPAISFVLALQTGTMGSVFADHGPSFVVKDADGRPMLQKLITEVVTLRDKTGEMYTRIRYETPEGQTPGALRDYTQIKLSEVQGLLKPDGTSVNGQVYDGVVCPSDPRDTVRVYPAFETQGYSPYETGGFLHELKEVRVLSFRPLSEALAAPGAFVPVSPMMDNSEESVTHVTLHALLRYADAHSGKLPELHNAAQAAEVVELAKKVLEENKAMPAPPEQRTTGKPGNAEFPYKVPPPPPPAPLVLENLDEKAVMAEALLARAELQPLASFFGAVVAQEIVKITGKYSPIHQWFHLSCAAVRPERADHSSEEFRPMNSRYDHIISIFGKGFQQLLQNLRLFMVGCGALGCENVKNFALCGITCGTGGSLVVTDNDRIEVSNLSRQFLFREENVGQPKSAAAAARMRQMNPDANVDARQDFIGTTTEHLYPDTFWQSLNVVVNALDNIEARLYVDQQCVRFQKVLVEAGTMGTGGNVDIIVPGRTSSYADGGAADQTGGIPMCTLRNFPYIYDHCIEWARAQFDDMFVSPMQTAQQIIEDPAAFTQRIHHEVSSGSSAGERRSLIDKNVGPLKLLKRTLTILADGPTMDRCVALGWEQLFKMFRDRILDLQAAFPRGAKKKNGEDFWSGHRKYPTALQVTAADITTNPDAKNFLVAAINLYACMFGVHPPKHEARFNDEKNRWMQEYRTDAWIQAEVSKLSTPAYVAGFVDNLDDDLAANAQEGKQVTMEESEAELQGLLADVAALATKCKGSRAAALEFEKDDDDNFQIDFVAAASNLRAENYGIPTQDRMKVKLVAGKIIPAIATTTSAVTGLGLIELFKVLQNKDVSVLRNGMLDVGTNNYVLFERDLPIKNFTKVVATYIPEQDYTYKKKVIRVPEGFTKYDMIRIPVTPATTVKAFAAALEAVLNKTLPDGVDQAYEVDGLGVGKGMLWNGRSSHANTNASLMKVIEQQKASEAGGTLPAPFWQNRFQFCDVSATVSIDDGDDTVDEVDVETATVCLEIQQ
# [3] = target: AMP-activated protein kinase, AMPK (Homo sapiens) (UniProt P54646+O43741+P54619+Q9UGJ0+Q9Y478+Q13131+Q9UGI9); assay: AMP-dependent Kinase enzyme assay. An in vitro enzyme assay that detects ADP turnover that is directly proportional to AMPK activity. This uses naive AMPK that is activated during the assay with MK-8722; format: functional; settings: 30 µM
# [4] = target: Sialic acid-binding Ig-like lectin 9 (Homo sapiens) (UniProt Q9Y336); assay: Hs-Siglec9 ALPHAscreen SOP 20170721; settings: 10 µM
# Trypanosoma cruzi = assay: Trypanosoma cruzi phosphomannomutase and mannose-1-phosphate guanylyltransferase assay; format: functional; settings: 10 µM
# [5] = target: T2, Arginase-2, mitochondrial (Homo sapiens) (UniProt P78540); assay: in vitro enzyme assay to detect the production of urea directly proportional to the activity of Arginase II; format: functional; settings: 33.3 µM; also: in the data most compounds retested in dose-response had high values
# T2 sequence (whole entry): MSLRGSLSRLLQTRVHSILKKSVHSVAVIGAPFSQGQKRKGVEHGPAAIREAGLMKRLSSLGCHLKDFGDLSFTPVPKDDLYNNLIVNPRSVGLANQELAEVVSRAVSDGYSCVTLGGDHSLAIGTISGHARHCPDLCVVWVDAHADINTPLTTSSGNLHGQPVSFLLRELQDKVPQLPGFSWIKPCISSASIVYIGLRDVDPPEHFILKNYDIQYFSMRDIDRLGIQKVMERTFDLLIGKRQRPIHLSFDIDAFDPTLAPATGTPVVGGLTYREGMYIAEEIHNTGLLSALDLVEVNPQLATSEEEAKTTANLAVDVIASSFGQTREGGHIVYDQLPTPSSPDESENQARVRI
# [6] = target: T3, Proteasome subunit beta (Trypanosoma cruzi) (UniProt O96673); assay: Trypanosoma cruzi proteasome chymotrypsin-like activity (TcProtChymo) assay.; also: in the data most compounds retested in dose-response had high values; format: functional; settings: 9.37 µM
# T3 sequence (whole entry): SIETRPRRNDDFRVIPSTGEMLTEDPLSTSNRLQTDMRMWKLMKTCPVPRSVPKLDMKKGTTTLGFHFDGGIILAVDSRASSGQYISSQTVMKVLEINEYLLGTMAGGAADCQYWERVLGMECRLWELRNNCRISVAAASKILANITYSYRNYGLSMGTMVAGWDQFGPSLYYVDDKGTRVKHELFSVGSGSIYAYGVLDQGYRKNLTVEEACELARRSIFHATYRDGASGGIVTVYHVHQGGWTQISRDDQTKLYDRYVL
# Homo sapiens = species: Homo sapiens; assay: To identify inhibition of the IFN signalling (Jak-Stat) pathway via expression of an eGFP reporter gene under the control of an IFN-stimulated response element (ISRE) containing MxA promoter.; format: functional; settings: 30 µM
# [7] = target: T4, Tyrosyl-tRNA synthetase, putative (Trypanosoma cruzi (strain CL Brener)) (UniProt Q4DSP6); assay: Trypanosoma cruzi tyrosyl tRNA synthetase (TcYRS) _High Tyrosine SOP; format: functional; settings: 30 µM; also: in the data most compounds retested in dose-response had high values
# T4 sequence (whole entry): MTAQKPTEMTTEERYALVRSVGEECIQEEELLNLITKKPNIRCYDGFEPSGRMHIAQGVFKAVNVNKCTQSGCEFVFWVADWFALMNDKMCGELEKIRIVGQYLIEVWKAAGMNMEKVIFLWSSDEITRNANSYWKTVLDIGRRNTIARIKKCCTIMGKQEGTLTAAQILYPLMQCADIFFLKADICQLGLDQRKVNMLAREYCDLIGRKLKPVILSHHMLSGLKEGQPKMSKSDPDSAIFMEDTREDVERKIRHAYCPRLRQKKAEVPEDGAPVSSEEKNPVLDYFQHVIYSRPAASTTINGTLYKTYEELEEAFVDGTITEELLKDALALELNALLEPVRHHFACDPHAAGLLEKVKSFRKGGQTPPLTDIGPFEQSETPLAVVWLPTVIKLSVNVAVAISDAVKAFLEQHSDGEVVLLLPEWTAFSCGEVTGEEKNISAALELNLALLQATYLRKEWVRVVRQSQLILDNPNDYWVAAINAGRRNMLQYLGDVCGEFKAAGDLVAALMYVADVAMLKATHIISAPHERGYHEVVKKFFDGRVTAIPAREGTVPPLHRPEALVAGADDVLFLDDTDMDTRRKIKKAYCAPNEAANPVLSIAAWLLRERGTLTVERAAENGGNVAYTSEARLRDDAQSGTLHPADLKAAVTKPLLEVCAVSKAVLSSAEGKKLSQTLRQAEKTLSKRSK
# [8] = target: T4, Tyrosyl-tRNA synthetase, putative (Trypanosoma cruzi (strain CL Brener)); assay: Trypanosoma cruzi tyrosyl tRNA synthetase (TcYRS) SOP; format: functional; settings: 30 µM
# [9] = target: Chromo domain-containing protein 1 (Saccharomyces cerevisiae (strain ATCC 204508 / S288c) (Baker's yeast)) (UniProt P32657); assay: ScCHD-1 Enzyme Inhibition Assay; format: functional; settings: 30 µM; also: in the data most compounds retested in dose-response had high values
# Chain of Chromo domain-containing protein 1 (Saccharomyces cerevisiae (strain ATCC 204508 / S288c) (Baker's yeast)) (P32657 whole entry, the tested form may be a part): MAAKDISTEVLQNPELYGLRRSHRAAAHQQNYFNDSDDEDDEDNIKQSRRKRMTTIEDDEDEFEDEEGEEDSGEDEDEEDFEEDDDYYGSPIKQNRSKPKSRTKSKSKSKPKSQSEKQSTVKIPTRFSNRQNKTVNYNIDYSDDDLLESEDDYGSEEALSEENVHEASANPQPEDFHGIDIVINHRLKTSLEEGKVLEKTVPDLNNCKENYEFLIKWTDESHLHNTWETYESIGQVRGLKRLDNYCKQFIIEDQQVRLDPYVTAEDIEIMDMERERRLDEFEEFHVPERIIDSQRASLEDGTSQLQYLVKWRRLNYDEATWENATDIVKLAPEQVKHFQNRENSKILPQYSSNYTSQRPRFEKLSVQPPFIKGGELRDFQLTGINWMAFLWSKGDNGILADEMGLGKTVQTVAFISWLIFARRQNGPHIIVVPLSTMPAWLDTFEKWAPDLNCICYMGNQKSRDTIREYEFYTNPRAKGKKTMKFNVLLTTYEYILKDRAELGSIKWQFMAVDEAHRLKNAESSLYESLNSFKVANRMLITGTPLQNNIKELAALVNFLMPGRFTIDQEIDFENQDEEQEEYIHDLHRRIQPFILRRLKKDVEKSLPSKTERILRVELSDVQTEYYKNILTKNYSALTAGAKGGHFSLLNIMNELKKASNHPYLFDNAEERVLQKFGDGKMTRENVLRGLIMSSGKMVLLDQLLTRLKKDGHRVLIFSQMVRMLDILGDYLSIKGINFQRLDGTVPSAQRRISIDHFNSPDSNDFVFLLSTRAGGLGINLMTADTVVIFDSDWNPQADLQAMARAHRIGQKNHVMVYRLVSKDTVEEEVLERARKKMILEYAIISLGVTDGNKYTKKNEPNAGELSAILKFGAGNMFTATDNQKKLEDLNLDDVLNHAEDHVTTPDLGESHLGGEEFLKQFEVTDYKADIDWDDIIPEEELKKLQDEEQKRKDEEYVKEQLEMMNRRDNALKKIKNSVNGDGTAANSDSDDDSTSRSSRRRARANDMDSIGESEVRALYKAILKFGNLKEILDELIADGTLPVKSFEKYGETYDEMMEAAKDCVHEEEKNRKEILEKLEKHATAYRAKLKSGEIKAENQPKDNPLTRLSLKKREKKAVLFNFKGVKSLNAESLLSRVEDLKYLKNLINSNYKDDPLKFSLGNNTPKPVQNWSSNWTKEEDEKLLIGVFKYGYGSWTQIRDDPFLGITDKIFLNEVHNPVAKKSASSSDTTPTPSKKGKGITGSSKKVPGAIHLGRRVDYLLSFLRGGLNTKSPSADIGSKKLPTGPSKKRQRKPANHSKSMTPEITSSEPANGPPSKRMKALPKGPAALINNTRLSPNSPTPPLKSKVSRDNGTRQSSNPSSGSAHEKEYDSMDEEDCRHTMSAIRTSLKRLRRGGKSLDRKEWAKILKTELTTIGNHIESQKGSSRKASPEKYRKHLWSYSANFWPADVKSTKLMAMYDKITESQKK
# Chain of Sialic acid-binding Ig-like lectin 9 (Homo sapiens) (Q9Y336 whole entry): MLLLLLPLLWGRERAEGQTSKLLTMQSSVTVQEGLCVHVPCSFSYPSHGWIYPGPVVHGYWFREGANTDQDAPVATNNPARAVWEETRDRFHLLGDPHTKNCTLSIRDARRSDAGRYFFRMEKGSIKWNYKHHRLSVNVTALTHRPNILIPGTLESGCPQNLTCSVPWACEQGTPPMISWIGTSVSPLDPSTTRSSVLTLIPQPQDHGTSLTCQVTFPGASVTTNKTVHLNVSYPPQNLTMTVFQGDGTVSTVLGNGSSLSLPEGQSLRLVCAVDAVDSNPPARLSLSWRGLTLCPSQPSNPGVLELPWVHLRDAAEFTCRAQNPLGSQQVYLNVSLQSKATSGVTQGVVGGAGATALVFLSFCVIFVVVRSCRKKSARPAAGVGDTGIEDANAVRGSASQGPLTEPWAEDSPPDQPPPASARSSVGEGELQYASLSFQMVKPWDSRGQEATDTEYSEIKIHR
# Chain of Protein translocase subunit SecA (Escherichia coli (strain K12)) (P10408 whole entry): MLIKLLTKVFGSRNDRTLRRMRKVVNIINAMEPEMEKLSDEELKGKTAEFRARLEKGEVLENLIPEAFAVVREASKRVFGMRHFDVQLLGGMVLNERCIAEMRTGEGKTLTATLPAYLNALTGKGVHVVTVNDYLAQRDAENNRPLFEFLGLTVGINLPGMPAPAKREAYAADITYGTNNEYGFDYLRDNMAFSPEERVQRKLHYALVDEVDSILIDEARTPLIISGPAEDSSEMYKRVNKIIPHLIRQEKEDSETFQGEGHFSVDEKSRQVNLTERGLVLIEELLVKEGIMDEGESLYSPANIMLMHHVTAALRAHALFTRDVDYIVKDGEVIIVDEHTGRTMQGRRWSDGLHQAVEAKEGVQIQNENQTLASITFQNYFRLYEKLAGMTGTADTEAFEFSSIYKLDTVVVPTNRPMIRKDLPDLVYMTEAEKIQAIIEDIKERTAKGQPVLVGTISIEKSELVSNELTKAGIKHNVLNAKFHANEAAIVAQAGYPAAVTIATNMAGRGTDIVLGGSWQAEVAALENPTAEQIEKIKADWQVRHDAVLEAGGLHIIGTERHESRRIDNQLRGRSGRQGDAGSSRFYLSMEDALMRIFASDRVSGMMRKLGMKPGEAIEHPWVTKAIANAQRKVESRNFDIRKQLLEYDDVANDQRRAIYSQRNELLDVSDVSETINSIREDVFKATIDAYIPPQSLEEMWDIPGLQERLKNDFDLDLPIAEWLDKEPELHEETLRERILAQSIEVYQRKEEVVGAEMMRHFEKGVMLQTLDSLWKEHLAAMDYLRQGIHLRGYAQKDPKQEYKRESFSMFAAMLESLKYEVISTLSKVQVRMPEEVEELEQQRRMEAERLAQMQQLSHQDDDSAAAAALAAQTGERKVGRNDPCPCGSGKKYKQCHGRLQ
SMILES,Percent Effect [1],Percent Effect [2],Percent Effect [3],Percent Effect [4],Percent Effect (Trypanosoma cruzi),Percent Effect [5],Percent Effect [6],Percent Effect (Homo sapiens),Percent Effect [7],Percent Effect [8],Percent Effect [9]
CCc1noc(C(C)N(C)CC(=O)Nc2cccc(C)n2)n1 (stereo unspecified),0.372%,0%,5.73%,0.963%,-0.979%,0.909%,7.28%,0.0607%,-1.07%,0%,2.92%
Cc1ccc(CC(=O)N2Cc3nccn3CC(Cn3cccn3)C2)cc1 (stereo unspecified),0.712%,8.22%,-7.73%,14.5%,3.77%,2.79%,11.2%,17.3%,4.17%,16.1%,-6.87%
COc1cccc(N2CCN(CC(O)c3cc(C)ccc3C)CC2)c1 (stereo unspecified),-1.87%,10.5%,-6.71%,-9.14%,-8.67%,2.37%,18.5%,-5.38%,7.45%,7.79%,-5.09%
Cc1cc(C)n(Cc2ccc(C(=O)NCCN3CCOCC3)cc2)n1,-1.98%,4.17%,-0.277%,-1.95%,6.32%,-0.442%,19.6%,5.69%,7.37%,7.69%,-6.36%
CC(NCC1=Cc2cc(Cl)ccc2OC1)c1nnc2n1CCCC2 (stereo unspecified),-3.07%,-2.7%,3.91%,2.75%,-0.195%,1.67%,9.38%,-10.3%,4.95%,1.22%,-3.29%
CN(C)C(=O)N1Cc2nnn(C)c2C(COCC2CC2)C1 (stereo unspecified),1.21%,-21.9%,-4.36%,0.0741%,4.96%,2%,6.76%,-7.39%,2.08%,6.17%,-1.7%
Cc1cccc(CN2C(=O)CO[C@@H]3CN(CCO)C[C@H]32)c1,1.05%,10.8%,-5.9%,-3.44%,4.88%,26.2%,12.1%,10.1%,6.93%,8.54%,1.31%
CC(O)CN1CCN(C(=O)c2cn(-c3ccccc3Cl)nn2)CC1 (stereo unspecified),-1.74%,10.8%,-3.04%,16.5%,2.44%,5.71%,4.21%,-2.08%,3.23%,13.6%,-4.02%
O=C(Nc1cc(F)ccc1OCC1CCCO1)c1ccccn1 (stereo unspecified),-2.56%,2.6%,23.7%,12.2%,3.04%,3.16%,0.242%,2.47%,2.86%,9.41%,-15.1%
CCc1nnc2n1CCN(Cc1ccc(C(=O)N3CCCC3)cc1)C2,-2.96%,13.5%,2.51%,-7.2%,-2.69%,-4.25%,12.8%,17.1%,6.93%,15.8%,-4.5%
CCc1noc(C(C)N2CCN(c3ccc(C#N)cc3F)CC2)n1 (stereo unspecified),-1.97%,5.26%,2.6%,-3.73%,7.89%,-8.28%,21.2%,-24.1%,6.38%,13%,-4.69%
COc1ccc(-n2nnc(C(=O)NC(C)C)c2C2CC2)cc1,-1.4%,1.39%,-9.18%,9.95%,4.96%,15%,4.21%,9.68%,0%,0%,-0.372%
COCCN(CCc1ccccc1)Cc1nc2c(cnn2C)c(=O)[nH]1,-1.78%,13.5%,1.09%,15.2%,1.04%,-2.81%,-0.36%,-11.6%,7.39%,18.5%,-9.44%
CCCNCc1cc2c(C)cc(C)cc2n2c(=O)n(C)nc12,-5.13%,4.05%,11%,0.45%,4.94%,9.05%,5.62%,16.2%,4.3%,3.9%,-20%
Nc1cc(CCCNC(=O)NC2CC2)nn1-c1ccccc1,-3.6%,5.48%,1.41%,-7.75%,-6.27%,-6.82%,14.7%,3.12%,0%,5%,-2.26%
C1CCCN(c2nc(C3CC3)ns2)CC1,-7.97%,-5.48%,-19.9%,6.34%,-4.31%,-2.27%,12.2%,30.1%,-4.3%,-10%,-3.08%
